Laboratory results: PubChem BioAssay AID504848 (National Center for Advancing Translational Sciences (NCATS), 2011)
Hit rate of the full screen: of about 2,300 compounds, about 1,400 (61%) were called active. Roughly 29% stayed inconclusive and do not appear here. The call rests on the fitted dose curve; in most records, active means well fitted inhibition curve with a large enough effect; inconclusive means small, poorly fitted or top-dose-only effect, or effect the other way; inactive means no such curve, though single readings can be large or run the other way. So high a share suggests a set chosen from earlier hits. Some of the results follow.

Assay: Confirmation screen for delayed death inhibitors of the malarial parasite plastid, 96 hour incubation; further: nearly all actives have a fitted effect of over 60% in size
Details: P. falciparum luciferase growth in erythrocytes; series mostly up to 28.7 µM
How it was run: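 Two-generation (96 h, 37 C) exposure of P. falciparum carrying an integrated firefly luciferase reporter in erythrocytes, 0.1% parasitemia and 2% hematocrit final, Albumax-supplemented RPMI. Luminescence decrease measures growth inhibition.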
Potency means the concentration at half of the fitted maximal effect.

Compound | Potency
N#C/C(=C\c1c(Oc2ccccc2Cl)nc2ccccn2c1=O)C(=O)NC1CCS(=O)(=O)C1 (stereo not given) | 12.6 µM (active)
COc1cc2c(cc1OC)CN(CC(=O)Nc1ccc(S(=O)(=O)N3CCCC3)cc1)CC2 | 15.8 µM (active)
C/C(=N\NC(=O)c1cccc(S(=O)(=O)N2CCOCC2)c1)c1ccc(O)cc1 | 1 µM (active)
O=C1CSC(c2cccnc2)N1CCc1ccccn1 (stereo not given) | inactive
Cc1ccccc1NC1=NCC(c2ccc([N+](=O)[O-])cc2)S1 (stereo not given) | 11.2 µM (active)
CCOC(=O)c1ccc(NC(=O)c2c(Cl)cc(C)nc2C)cc1 | 12.6 µM (active)
O=[N+]([O-])c1ccc(C[n+]2cccc3c4ccccc4ccc32)cc1 | 0.126 µM (active)
CC(C)(C)Nc1nc(Cl)nc(NC2CCCCC2)n1 | 12.6 µM (active)
C=CCNC(=O)c1onc(CSc2ccc(F)c(F)c2)c1C(=O)O | inactive
Oc1ccc(-c2n[nH]c(=S)n2-c2ccc3c(c2)OCCO3)c(O)c1 | 0.355 µM (active)
Cc1ccc(NC(=O)CSc2nc3ccccc3c(=O)n2CCCN2CCCCC2)cc1Cl | 6.31 µM (active)
COc1cc(/C=C/C(=O)NC(=O)c2ccccc2O)ccc1OC(C)=O | 8.91 µM (active)
Cc1ccc(N2C(=O)N3[C@H](c4ccc(F)cc4)[C@@H]4C(=O)N(C5CCCCC5)C(=O)[C@@H]4[C@]3(Cc3ccccc3)C2=O)cc1 | 5.62 µM (active)
Cc1cccc(Oc2nc3ccccn3c(=O)c2/C=C(\C#N)C(=O)NC2CCS(=O)(=O)C2)c1C (stereo not given) | 12.6 µM (active)
C=CCNC(=O)c1onc(CSc2cccc(Cl)c2)c1C(=O)O | inactive
O=C(Nc1ccc(S(=O)(=O)NCc2ccco2)cc1)c1ccc2ccccc2n1 | 12.6 µM (active)
Cc1ccccc1-n1nc2c(c1NC(=O)C1CCCC1)CS(=O)(=O)C2 | inactive
Cc1ccc(-n2nnnc2Sc2nc([N+](=O)[O-])nn2C)cc1C | 3.16 µM (active)
CCC(=O)Nc1cccc(C2=NOC3(C2)C[C@@H](C(N)=O)N(C(=O)c2cc([N+](=O)[O-])cc([N+](=O)[O-])c2C)C3)c1 (stereo not given in full) | 11.2 µM (active)
COc1ccc(CCC(C)N2CCC(Oc3ccc(C(=O)N4CCCC4)cc3)CC2)cc1 (stereo not given) | 10 µM (active)
Cc1cc(C)c(OCC(O)CNC(C)(C)C)c(C)c1 (stereo not given) | 7.08 µM (active)
COc1ccc(NC(=O)Cc2coc3cc(C)c(C(C)C)cc23)cc1S(=O)(=O)N1CCOCC1 | 7.94 µM (active)
CCC(=O)N1CCc2cc(S(=O)(=O)N3CCCCCC3)ccc21 | 12.6 µM (active)

Compound | Potency
CSC1=NC(C)(C)C=C(/C=C/c2ccc(Cl)cc2)N1 | 4.47 µM (active)
CN1C(=O)C(C)(C)c2cc(S(=O)(=O)NCC3CCC(C(=O)NCc4ccc(F)cc4)CC3)ccc21 (stereo not given) | 11.2 µM (active)
CCC(=O)NCCc1cc2ccc(C)cc2[nH]c1=O | inactive
CCCc1[nH]nc2c1C(c1cc(OC)ccc1F)C(C#N)=C(N)O2 (stereo not given) | 3.55 µM (active)
C=CCn1cccc(/C=C/C(=O)c2ccc(C(C)(C)C)cc2)c1=S | 0.794 µM (active)
NC1=NC[C@H](Cc2ccc(O)cc2)N1CCc1cccc(F)c1 | 3.16 µM (active)
COC(=O)COc1ccc(S(=O)(=O)NCCC2=CCCCC2)cc1Cl | inactive
COc1cc(/C=C/C(=O)c2ccc(C)cc2)ccc1OCC#N | 12.6 µM (active)
COC(=O)C1=C(C)Nc2ncnn2C1c1ccccn1 (stereo not given) | inactive
Cc1ccc(-c2nn(C(C)(C)C)c3ncnc(N)c23)cc1 | 5.01 µM (active)
CCOc1ccc(NC(=O)CC2C(=O)N(c3ccccc3)C(=O)N2CCOC)cc1 (stereo not given) | inactive
COc1ccc(CN(C(=O)/C=C/C(=O)c2ccc(OC)cc2O)C(C(=O)NC2CCCCC2)c2ccncc2)cc1 (stereo not given) | 6.31 µM (active)
CN(C)S(=O)(=O)c1cccc(NC(=O)CSc2cccc3cccnc23)c1 | 7.94 µM (active)
Cc1oc2c(c1C(=O)N1CCOCC1)C(=O)c1ccccc1C2=O | 1.58 µM (active)
COc1ccc(OC)c(/C=C/c2c([N+](=O)[O-])c(=O)n(C)c(=O)n2C)c1 | 12.6 µM (active)
O=C1c2ccccc2-n2c1nc1ccccc1c2=O | 0.501 µM (active)
Cc1cc(C(C)(C)C)cc(C)c1CCNC(=O)c1c(C)noc1C | 10 µM (active)
Cc1ccc(C)c(-c2cc(C(=O)Nc3nccs3)c3ccccc3n2)c1 | 1.12 µM (active)
Brc1ccc(/C=N/Nc2ncnc3c2cnn3Cc2ccccc2)cc1 | 3.55 µM (active)
COc1ccc(NC(=O)C#Cc2ccccc2)cc1 | 7.94 µM (active)
COc1ccc(C)cc1NC(=O)CSCc1ccccc1C | 12.6 µM (active)
O=C(Cc1n[nH]c(=O)c2ccccc12)OCc1c(Cl)cccc1Cl | inactive
CCc1cc(SC#N)ccc1N | 8.91 µM (active)

Compound | Potency
COc1ccc2c(ccc[n+]2CC(=O)c2ccccc2)c1 | 14.1 µM (active)
COc1ccc(C(=O)CSc2nnc(C3CCCCC3)n2N)c(OC)c1 | 3.16 µM (active)
Cc1ccc(NC(=O)/C(=C\c2ccc([N+](=O)[O-])cc2)NC(=O)c2ccccc2)cc1 | 2.82 µM (active)
COc1ccc(Cl)cc1/C=C/c1ccc2cccc(O)c2n1 | 5.62 µM (active)
COc1cc(/C=C2\CC(C(C)(C)C)C/C(=C\c3cc(OC)c(OC)c(OC)c3)C2=O)cc(OC)c1OC (stereo not given) | 3.16 µM (active)
CCOC(=O)c1ccc2c(c1)n(CC)c(/C=C/N(C)c1ccccc1)[n+]2CC | 0.0891 µM (active)
Cc1ccc2[nH]c3c(c2c1)CCCC3NC(=O)CCl (stereo not given) | 4.47 µM (active)
CCCCNc1nc2sc3c(c2c(=O)n1-c1cccc(Cl)c1)CCN(C)C3 | 1.26 µM (active)
CC(=O)Nc1nc2ccccc2n1Cc1ccc(C)cc1 | 5.62 µM (active)
CCc1ccccc1Nc1nc(N)nc(COC(=O)CCC(=O)c2ccc(F)cc2)n1 | 2.51 µM (active)
COc1cc(CN2CCN(CC#Cc3ccccc3)CC2CCO)cc(OC)c1 (stereo not given) | 14.1 µM (active)
CC1=Nc2cc(C(=O)N3CCCC3)ccc2Sc2ccc(C)cc21 | 0.891 µM (active)
COC(=O)[C@@H]1C[C@]2(OC(=O)c3ccccc3)C=CC(=O)C[C@@H]2N1C(=O)OCc1ccccc1 | 12.6 µM (active)
CCOc1ccc(C2NC(=S)NC3=C2CCc2ccccc23)cc1 (stereo not given) | 14.1 µM (active)
CN(CCNC(=O)C1CCC(=O)N(Cc2cccc(F)c2)C1)CCc1ccccc1 (stereo not given) | 7.08 µM (active)
COc1ccc(/C=C2\N=C(SC)N(c3ccccc3OC)C2=O)cc1 | 12.6 µM (active)
CC(=O)c1ccc(NC(=S)Nc2ccc3cn[nH]c3c2)cc1 | inactive
COC(=O)Nc1ccc2c(c1)N(C(=O)CCCl)c1ccccc1S2 | 12.6 µM (active)
Brc1ccccc1-c1nnc(COc2ncnc3c2cnn3-c2ccccc2)o1 | inactive
O=C(CSc1nc(-c2ccco2)cc(C(F)(F)F)n1)Nc1ccccc1C(F)(F)F | 12.6 µM (active)
O=C(O)c1ccc(O)cc1O | 2.51 µM (active)
O=C(O)c1nn(CCSc2ccccc2F)c(=O)c2ccccc12 | inactive
O=C(Cc1cn2ccsc2n1)Nc1nc2c(s1)CCCC2 | inactive

Compound | Potency
COCCn1c(C)cc(C(=O)CSc2cc(C)c3ccc(OC)cc3n2)c1C | 17.8 µM (active)
COC(=O)c1c(-c2ccccc2)csc1NC(=O)c1c(-c2ccccc2)noc1C | 14.1 µM (active)
COc1ccccc1NS(=O)(=O)c1ccc2oc(SCc3ccc(C#N)cc3)nc2c1 | 12.6 µM (active)
O=C(C#Cc1ccccc1)Nc1cccc(F)c1 | 1 µM (active)
CCOC(=O)C1CCN(c2c(NCc3ccc(C(=O)NCCC(C)C)cc3)c(=O)c2=O)CC1 | 1.12 µM (active)
CC(C)(C)c1ccc(C(=O)Nc2sc3c(c2C(=O)O)CCC3)cc1 | 10 µM (active)
CC1Cc2ccccc2N1CC(=O)Nc1ccc2c(c1)OCCCO2 (stereo not given) | 15.8 µM (active)
CN(C)S(=O)(=O)c1ccc(NCC2COc3ccccc3O2)c([N+](=O)[O-])c1 (stereo not given) | 12.6 µM (active)
O=S1(=O)C=C(Sc2nnc(-c3ccccc3)o2)c2ccccc21 | 14.1 µM (active)
O=C(Nc1ccc(F)cc1)c1ccc(CN2CCc3ccccc3C2)cc1 | 12.6 µM (active)
CC(C)(C)c1nc(SCC(=O)Nc2ccc(N3CCOCC3)cc2)c2ccccc2n1 | 8.91 µM (active)
Cc1cccc(CN2C(=O)c3ccccc3S(=O)(=O)c3ccc(C(=O)NCCCN4CCCC4)cc32)c1 | 1.58 µM (active)
c1csc(CNc2ncnc3nc[nH]c23)c1 | 15.8 µM (active)
COc1ccc(Cl)cc1NC(=O)C(C)NC(c1ccccc1)c1ccccc1 (stereo not given) | 5.62 µM (active)
COc1ccc(S(=O)(=O)N2CCCN(S(=O)(=O)c3ccc(OC)c(C)c3)CC2)cc1C | 12.6 µM (active)
Cc1ccc(C2C3=C(CC(C)(C)CC3=O)N=C3c4ccccc4C(=O)C32)cc1 (stereo not given) | 7.08 µM (active)
CCOc1cc(/C=C/c2cc(C(F)(F)F)[nH]c(=O)n2)ccc1O | 14.1 µM (active)
CC(C)(C)c1nc(SCC(=O)Nc2nc3c(s2)CCCC3)c2ccccc2n1 | 2 µM (active)
Cc1ccc2cc3cc(C(=O)NCCCN4CCCC4=O)oc3nc2c1 | 1 µM (active)
CCn1c2ccccc2c2cc(/C=N/n3cn[nH]c3=S)ccc21 | 6.31 µM (active)
NCCCNc1nc(N)c([N+](=O)[O-])c(NC2CCCCC2)n1 | 2.82 µM (active)
